The nature of assay [1]: compound effects on lung adenocarcinoma cell viability – A549, calcein-AM fluorescence, 48 h, basal, profiling panel (AID 1162). The note with it: higher = more signal.
Assay [2] is described as follows: compound effects on differentiated 3T3-L1 adipocyte viability – cell-based, 3T3-L1 adipocytes, calcein-AM fluorescence, 48 h, basal, profiling panel (AID 1163). The note with it: 3T3-L1 adipocytes viability, higher = more signal.
Assay [3] in a line: compound effects on hepatocellular carcinoma cell viability – HepG2, calcein-AM fluorescence, 48 h, basal, profiling panel (AID 1164). As to conditions: higher = more signal.
Assay [4] in a line: compound effects on multiple myeloma cell viability – MM1S, calcein-AM fluorescence, 48 h, basal, profiling panel (AID 1165).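 Note: viability of MM1S multiple myeloma cells under basal unstimulated conditions.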 The note with it: higher = more signal.
A short description of assay [5]: calcein-AM signal in unstimulated myeloma cells – cell-based, calcein-AM fluorescence, 48 h, PK04 Diversity Set, profiling panel (AID 1166).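 Note: cells grown under basal conditions without added stimulus.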 As to conditions: RPMI8226 myeloma viability, higher = more signal.
Assay [6] can be described thus: JC-1 mitochondrial signal, unstimulated HepG2 cells – cell-based, JC-1 fluorescence, 24 h, 100 nL compound, profiling panel (AID 1167). The note with it: HepG2 mitochondrial potential, higher = more signal.
The nature of assay [7]: JC-1 mitochondrial signal, unstimulated adipocytes – cell-based, JC-1 fluorescence, 3T3-L1 adipocytes, 24 h, 100 nL compound, profiling panel (AID 1168). The note with it: JC-1 mitochondrial fluorescence, higher = more signal, called active from +8 up or from −8 down.
A short description of assay [8]: JC-1 mitochondrial signal, unstimulated myeloma cells – cell-based, JC-1 fluorescence, RPMI8226, 24 h, 100 nL compound, profiling panel (AID 1169). As to conditions: JC-1 mitochondrial potential fluorescence, higher = more signal.
Assay [9] in a line: JC-1 mitochondrial signal, unstimulated MM1S myeloma – cell-based, JC-1 fluorescence, 24 h, 100 nL compound, profiling panel (AID 1170). As to conditions: MM1S mitochondrial potential, higher = more signal.
The nature of assay [10]: resazurin metabolic signal in A549 cells – cell-based, resazurin fluorescence, 24 h, PK04 Diversity Set, profiling panel (AID 1171). As to conditions: A549 viability, higher = more signal, called active from +8 up or from −8 down. A general note: The colour change of resazurin is a common sign of viable cells or microbes.

The source made the active and inactive calls.
Note: test concentration not given here.

Consider `CC[C@@H]1[C@@H]2C3C(=O)N(CC)C(=O)C3CC(=O)[C@@H]2[C@H](c2ccc(C)cc2)N1S(=O)(=O)c1ccc(C)cc1` (stereo not given in full), for which the z-score in assay [1] was 0.63; in assay [2], 0.552; in [3], 0.769; in assay [4], -0.639; in assay [5], -1.6; in [6], 0.601. Moreover, the z-score was 0.0417 (inactive) in [7], -0.227 in assay [8], -1.59 in [9] and -0.195 (inactive) in assay [10].
As to `CN(C)C(=O)[C@@]1(CCC(=O)OC(C)(C)C)N=C(c2ccc(OCCCO)cc2)O[C@H]1c1ccccc1N=[N+]=[N-]`, the z-score in [1] is 0.186; in assay [2], 0.727; in assay [3] it was -0.34; in assay [4], -0.956; in assay [5], 0.0691; in assay [6], 1.45. Moreover, the z-score in assay [7] is -0.371 (inactive); in assay [8], -0.432; in assay [9] it was -0.0283; in assay [10], 0.966 (inactive).
`CC(C)(C)OC(=O)CC[C@]1(C(=O)N2CCCCC2)N=C(c2ccc(OCCCO)cc2)O[C@H]1c1ccccc1CN=[N+]=[N-]`: the z-score in assay [1] was 1.1; in assay [2], 0.876; in assay [3] it was 1.58; in assay [4], -2.99; in [5], -2.01; in assay [6], 2.46. Further, the z-score is 0.67 (inactive) in assay [7], -0.983 in assay [8], 0.358 in assay [9] and -1.35 (inactive) in assay [10].
As for `COC(=O)[C@@]1(Cc2ccc(OC)cc2)[C@H]2c3cc(C(=O)N4CCCC4)n(CCc4ccc(O)c(OC)c4)c3C[C@H]2CN1C(=O)c1ccccc1`, the z-score in assay [1] was -1.47; in assay [2], 0.0048; in [3], -0.0475; in assay [4] it was -1.03; in [5] it was -0.254; in assay [6], -0.851. Further, the z-score was -0.867 (inactive) in [7], -0.167 in assay [8], -0.563 in assay [9] and 1.05 (inactive) in [10].
With `O=C1C2C=CC(C(O)c3ccc(Br)cc3)N(Nc3ccccc3)C2C(=O)N1c1ccccc1` (stereo not given), the z-score was -1.17 in assay [1]; -1.45 in assay [2]; -0.5 in assay [3]; -1.27 in assay [4]; 0.134 in assay [5]; -1.92 in assay [6]. For the same molecule, the z-score in assay [7] is -0.711 (inactive); in assay [8], -0.163; in assay [9], -0.0898; in assay [10], -0.201 (inactive).
Turning to `C=C(COC)C(=O)CC[C@H](OC(=O)c1ccccc1-c1ccccc1C(=O)O)c1ccc(CO)o1`, the z-score in assay [1] was -0.643; in [2], -0.398; in assay [3] it was -0.985; in assay [4] it was 0.232; in [5] it was -0.0416; in assay [6], -1.01. Besides, the z-score in [7] was -0.345 (inactive); in assay [8] it was 0.12; in assay [9] it was 0.433; in assay [10] it was -0.256 (inactive).
On to `[N-]=[N+]=Nc1ccccc1C[C@]1(C(=O)NCCN2CCOCC2)N=C(c2ccc(OCCCO)cc2)O[C@H]1c1ccccc1N=[N+]=[N-]`, for which the z-score is 0.0861 in assay [1]; 0.784 in assay [2]; -0.111 in assay [3]; -2.41 in [4]; -1.2 in assay [5]; 1.23 in assay [6]. For the same molecule, the z-score in [7] was 1.27 (inactive); in assay [8] it was -1; in [9], -0.571; in [10], -2.47 (inactive).
`C[C@]12C(=O)N(CCCO)[C@@H]3C(=O)N(c4ccc(Cl)cc4)CC=CC31O[C@@H]1/C=C\CCCOC(=O)C12` (stereo not given in full): the z-score in assay [1] was 0.348; in assay [2], 0.922; in assay [3], -0.114; in assay [4] it was 0.14; in assay [5], -0.191; in assay [6] it was -0.665. Moreover, the z-score was -1.25 (inactive) in assay [7], -0.0538 in assay [8], 1.18 in assay [9] and -0.0576 (inactive) in [10].
In the case of `CCCCC(O)C1C=CC2C(=O)N(Cc3ccccc3)C(=O)C2N1n1cnnc1` (stereo not given), the z-score in [1] is -1.15; in assay [2] it was 0.845; in assay [3], -0.189; in [4], 0.179; in [5], -0.458; in assay [6] it was 0.135. For the same molecule, the z-score in [7] is -0.942 (inactive); in assay [8], -0.874; in assay [9] it was -1.26; in assay [10] it was 0.164 (inactive).
As for `CC1=C2[C@@H](CCc3ccccc3)OB(O)C[C@@H]2[C@@H]2C(=O)C=CC(=O)[C@@H]2C1`, the z-score in [1] is -0.223; in assay [2] it was 0.36; in [3], -0.63; in assay [4] it was -3.38; in [5], -3.64; in assay [6], -3.63. Also, the z-score in assay [7] is -1.5 (inactive); in assay [8], -1.12; in [9], -2.78; in [10], -0.247 (inactive).
Regarding `O=C1C[C@@](C(=O)NCc2ccccc2)(c2ccc([N+](=O)[O-])cc2)[C@@H](c2ccc(CO)cc2I)N1C1CCCCC1`, the z-score was 1.14 in assay [1]; 0.317 in assay [2]; 0.593 in assay [3]; -1.6 in [4]; -1.22 in [5]; 1.67 in assay [6]. For the same molecule, the z-score in [7] was 0.254 (inactive); in assay [8], -0.572; in assay [9] it was 0.576; in [10], 0.75 (inactive).
Take `OCc1ccc(-c2cc[n+](Cc3cccc(OC(F)(F)F)c3)cc2)cc1`: the z-score in assay [1] is -1.19; in [2], 0.983; in assay [3], -0.52; in assay [4] it was 0.47; in [5] it was -0.483; in assay [6] it was -0.628. The z-score was 0.296 (inactive) in assay [7], -0.672 in assay [8], -0.704 in assay [9] and -0.395 (inactive) in assay [10].
With `O=C1C2C=CC(C(O)c3ccccn3)N(Nc3ccccc3)C2C(=O)N1c1ccccc1` (stereo not given), the z-score was 0.312 in assay [1]; -1.46 in assay [2]; 0.593 in [3]; 0.111 in assay [4]; -0.0462 in assay [5]; -0.568 in assay [6]. Further, the z-score in [7] is -0.467 (inactive); in [8] it was -0.234; in assay [9], -1.11; in assay [10] it was -0.752 (inactive).
With `CCC[C@@H]1C[C@@]1(CCC)[C@@H](NC(=O)c1ccco1)c1ccc(Cl)cc1`, the z-score in [1] was -1.03; in assay [2], -0.741; in assay [3], -1.06; in [4] it was -1.6; in assay [5], -4.31; in [6] it was -1.62. Further, the z-score in assay [7] was -0.00207 (inactive); in assay [8], -0.736; in assay [9], -2.07; in assay [10], -1.91 (inactive).

These data come from PubChem BioAssay.
